The list is not random: actives were taken first. Their share in the collection is about 9.4%.
SMN2 splice enh: qHTS Assay for Enhancers of SMN2 Splice Variant Expression; HEK293 SMN2-luciferase splicing reporter, luminescence, 30-36 h; Potency, µM (top dose mostly 46.1 µM), inactives show at the top dose activity change, positive = activation, most hits filed as activators; actives 2.8% (n = 210,000); AID 1458, 2008; note: % of control where 0% means no effect; nearly all actives have a fitted effect of over 55% in size
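qHTS luciferase splicing reporter: luminescence rises when SMN2 exon 7 is included in transfected HEK293 cells. Compound exposure lasted 30-36 h at 37C, with 4.5 mM final sodium butyrate as control, followed by a ONE-Glo read.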
ELG1 genotoxic: qHTS screen for small molecules that induce genotoxicity in human embryonic kidney (HEK293T) cells expressing luciferase-tagged ELG1. HEK293T ELG1-luciferase reporter, luminescence, 16 h. Potency, µM (series often up to 46 µM), for the others: at the top dose activity change, positive = activation, usual class: activators. actives 1.3% (n = 330,000); note: % of control where 0% means no effect; nearly all actives have a fitted effect of over 60% in size
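DMSO vehicle served as control against compound-treated ELG1-luciferase HEK293T cells; exposure lasted 16 hr at 37 °C and 5% CO2, followed by ONE-Glo luminescence detection after 30 min.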
ELG1 DNA repair: qHTS screen for small molecules that inhibit ELG1-dependent DNA repair in human embryonic kidney (HEK293T) cells expressing luciferase-tagged ELG1. HEK293T ELG1-luciferase reporter, luminescence, 16 h; DNA damage induced by 5-fluorouridine. Potency, µM (highest dose often 46.1 µM), without a hit: at the highest dose activity change, negative = inhibition, usual class: inhibitors. actives 2.3% (n = 330,000). AID 504467, 2011; note: % is set by controls: 0 for no effect and ±100 for the full control effect; nearly all actives have a fitted effect of over 55% in size
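In this reporter screen, reduction of luminescence relative to DMSO vehicle indicated activity. Compounds and 5-fluorouridine were added together to 2,000 cells per well, incubated for 16 hr at 37 °C, then developed with ONE-Glo.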
FLuc modulator: qHTS profiling assay for firefly luciferase inhibitor/activator using purifed enzyme and Km concentrations of substrates (counterscreen for miR-21 project); Luciferin 4-monooxygenase (Photinus pyralis), P08659; purified FLuc, Km substrates, luminescence inhibition; Potency, µM (doses to about 57.5 µM), for the others: top-dose activity change, negative = inhibition, most hits filed as inhibitors; actives 6.9% (n = 360,000); AID 588342, 2011;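 note: plate controls were vehicle for no effect and reference inhibitor for full effect; nearly all actives have a fitted effect of over 55% in size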
Target sequence (P08659 whole entry, looked up): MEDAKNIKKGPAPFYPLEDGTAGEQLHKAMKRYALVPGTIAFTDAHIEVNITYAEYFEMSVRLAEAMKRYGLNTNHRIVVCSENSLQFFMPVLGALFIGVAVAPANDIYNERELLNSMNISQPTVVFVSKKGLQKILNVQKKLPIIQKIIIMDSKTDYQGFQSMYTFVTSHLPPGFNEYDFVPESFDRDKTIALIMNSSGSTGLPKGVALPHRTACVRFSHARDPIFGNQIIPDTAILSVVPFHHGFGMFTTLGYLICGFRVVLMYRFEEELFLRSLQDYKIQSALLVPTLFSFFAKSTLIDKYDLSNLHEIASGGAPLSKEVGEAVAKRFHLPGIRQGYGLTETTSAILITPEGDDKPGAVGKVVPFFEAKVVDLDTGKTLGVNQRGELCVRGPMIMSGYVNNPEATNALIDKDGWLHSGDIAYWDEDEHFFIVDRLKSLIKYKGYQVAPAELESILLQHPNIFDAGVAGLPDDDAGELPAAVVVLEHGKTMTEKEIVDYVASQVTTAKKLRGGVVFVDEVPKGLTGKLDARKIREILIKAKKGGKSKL
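Purified P. pyralis luciferase (10nM final) with 10uM D-luciferin and 10uM ATP (Km levels) in 50mM Tris acetate pH 7.5, 10mM Mg acetate, 0.01% Tween-20, 0.05% BSA; qHTS 6-point titration, ~60 µM downward; luminescence read.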
Rab9 promoter act: qHTS Assay for Rab9 Promoter Activators; actives 2.8% (n = 320,000); AID 485297, 2010; Huh7 Rab9 promoter-luciferase reporter, luminescence, 24 h; Potency, µM (doses to about 9.22 µM), for the others: at the highest dose activation, negative = inhibition, usual class: activators; note: % of control where 0% means no effect; nearly all actives have a fitted effect of over 60% in size
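Promoter activation is measured as luciferase luminescence in Huh7 cells stably transfected with a Rab9 promoter–luciferase construct, following 24 h compound exposure at 37 °C and 10 min reagent incubation at ambient temperature.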
NPC1 prom act: qHTS Assay for NPC1 Promoter Activators; Huh7 NPC1 promoter luciferase reporter, 24 h; Potency, µM (highest dose often 9.22 µM), inactives show top-dose activation, hits mostly activators; actives 2.4% (n = 320,000); note: % of control where 0% means no effect; nearly all actives have a fitted effect of over 60% in size
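In 1536-well qHTS, Huh7 cells harboring an NPC1 promoter–luciferase construct received compound for 24 h; activation was quantified by luminescence following luciferase reagent addition.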
* = called active by the depositor; u = inconclusive; x = no result given; [ ] = dose if it differs, or a comment. Calls come from the whole dose curve; as a rule, active = well fitted curve in the direction sought with a large enough effect; inconclusive = small, poorly fitted or top-dose-only effect, or another doubt; inactive = no such curve, though single readings can be large; an effect the other way counts as inactive or inconclusive. Potency is the fitted concentration of half-maximal effect.

SMILES | SMN2 splice enh | ELG1 genotoxic | ELG1 DNA repair | FLuc modulator | Rab9 promoter act | NPC1 prom act
CC(=O)Oc1ccc(C(=O)Nc2nnc(C)s2)cc1 | 26% | u | u | 21µM* | 21% | 25%
COc1cc(/C=N\Nc2nc(-c3ccc(C)cc3)c(NC(C)=O)s2)ccc1O | x | 2% | u | u | 0% | -3%
CC(=O)Nc1ccc(C(=O)NCC(=O)OCc2c(F)cccc2Cl)cc1 | u | 3% | u | 19µM* | -4% | -1%
O=C(CSc1nc2ccccc2[nH]1)Nc1ccc2c(c1)OCCO2 | -6% | 4% | u | 8.5µM* | u | 18%
COc1ccc(NC(=O)CSc2nccn2Cc2ccco2)cc1 | x | 16µM* | u | 24µM* | 3.5µM* | 2.5µM*
COc1ccc(N=NC2=C(O)CC(C)(C)CC2=O)c(OC)c1 | 7% | 7% | 0% | u | 14% | 7%
COC(=O)c1ccc(CSc2nc3ccccc3s2)o1 | u | 16µM* | u | 17µM* | u | u
Cc1cc(C)cc(C(=O)Nc2ccc(N3CCN(C(=O)c4ccco4)CC3)cc2)c1 | x | -30% | 21µM* | -2% | 1% | -5%
Nc1nnc(CC(=O)N/N=C/c2ccc(-c3ccc(F)cc3)o2)s1 | x | 1% | 0% | u | -6% | 1%
COc1ccccc1N1CCN(C(=O)CSc2nc3ccccc3c(=O)n2CC2CCCO2)CC1 (stereo not given) | -24% | -4% | 23µM* | -2% | 5% | 1%
Cc1ccc(OCCCSc2ncccn2)cc1C | 20µM* | u | u | 15µM* | u | u
CC1=C(c2ccc(Cl)cc2)S(=O)(=O)NC1=NCCCN1CCN(c2cc(C)ccc2C)CC1 | x | x | x | -3% | x | x
CCOC(=O)c1c(C)[nH]c(N=Nc2ccc(C)cc2C)c1C | 11% | u | u | 15µM* | 0.25µM* | u
CCCCCn1c(CCCNC(=O)c2cccc(C)c2)nc2ccccc21 | 4% | x | x | -2% | x | x
O=C1C(=Cc2cccn2-c2ccc(O)cc2)C(=O)c2ccccc21 | 5% | 1% | 8% | 3.4µM* | 0% | -1%
O=C(CCc1ccccc1)Nc1ccccc1 | x | 0% | 18% | -3% | 0% | -4%
CCn1c(=O)cc(SCC(=O)Nc2ccc3c(c2)OCO3)c2ccccc21 | 18% | 16% | u | -13% | -4% | 5%
CC(C)CCSc1nc(N2CCOCC2)c2c(c1C#N)CC(C)(C)OC2 | x | 0% | 12µM* | 0% | 4% | -1%
CCOc1ccccc1NC(=O)CSc1nccn1-c1ccccc1 | 8% | -7% | -15% | -2% | -9% | 0%
CCc1nc(-c2ccc(-c3ccc(OC)cc3)nc2OC)no1 | u | u | u | 21µM* | u | u
CCOc1ccc(NC(=O)Cn2c(=O)n(Cc3ccco3)c(=O)c3ccc(C(=O)NC4CCCC4)cc32)cc1 | 2% | x | x | 0% | x | x
O=C(Nc1nnc(SCc2ccc(F)cc2)s1)c1ccc2ncsc2c1 | 13µM* | u | u | u | u | u
Cc1c(Cl)cccc1NC(=O)CSc1nc2ncccc2o1 | x | x | x | -8% | x | x
COc1cc(OC)c(N(C)S(=O)(=O)c2cccc(C(=O)OCc3c(C)noc3C)c2)cc1Cl | -11% | -11% | 18µM* | -4% | 0% | -7%
O=C(O)c1ccc(S(=O)(=O)N[C@H](Cc2ccc(O)cc2)C(=O)O)cc1 | x | x | x | 0% | -6% | -3%
SMILES | SMN2 splice enh | ELG1 genotoxic | ELG1 DNA repair | FLuc modulator | Rab9 promoter act | NPC1 prom act
COc1ccc(-n2c(SCc3ccccc3)nc3c([nH]c4ccccc43)c2=O)cc1 | x | x | x | 1% | x | x
CC(=O)Oc1cccc(/C=c2\sc3nc(-c4ccco4)nn3c2=O)c1 | 26% | u | u | -11% | 0% | -2%
O=S(=O)(NCC(c1ccco1)S(=O)(=O)c1cccs1)c1ccc(Cl)cc1 (stereo not given) | x | x | x | -3% | x | x
O=C1C=CC(O)(c2cc(=O)c3c(O)cc(O)cc3o2)C=C1 | -101% | -17% | 3.3µM* | u | -45% | -37%
CCCCn1c2ccccc2c2nnc(SCC(=O)Nc3ccc(NC(C)=O)cc3)nc21 | 1% | x | x | -7% | x | x
COc1ccc(NC(=O)CCc2nnc3n(Cc4ccccc4Cl)c(=O)c4ccccc4n23)cc1 | -5% | x | x | 5% | x | x
Cc1c(CC(=O)O)c(=O)oc2cc(OCc3ccc(F)cc3F)ccc12 | x | 3% | 0% | 17µM* | -2% | 1%
COc1ccc(NC(=O)C(=O)c2cn(CC(=O)N3CCOCC3)c3ccccc23)cc1OC | x | -1% | -5% | u | -1% | 0%
Cc1cc(Cl)ccc1OCC(=O)N(Cc1ccco1)Cc1ccccc1F | -39% | x | x | u | x | x
O=C1NC(=S)N/C1=C\c1ccc(N2CCOCC2)cc1 | 18% | u | u | 21µM* | 23% | 29%
Cc1ccc2oc(-c3cccc(NC(=O)Cn4cnc5c(=O)n(C)c(=O)n(C)c54)c3)nc2c1 | -26% | 17% | u | 3.8µM* | 18% | 13%
O=C(/C=C/c1cn(-c2ccccc2)nc1-c1cccs1)NCCN1CCOCC1 | x | -9% | -17% | 19µM* | -1% | 0%
CN(C)c1oc(-c2ccc(OCc3ccccc3)cc2)nc1C#N | u | 16µM* | u | u | 6% | 17%
COc1ccc([N+](=O)[O-])cc1NC(=O)Nc1ccc(OC)c(OC)c1 | -30% | -6% | 15µM* | -11% | -4% | 0%
Cc1oc2ccc(O)c(CN(C)Cc3ccccc3)c2c1C(=O)Nc1cccc(Cl)c1C | -11% | x | x | -9% | x | x
Cc1cc(C)cc(NC(=O)c2sc3nc(C)cc(C)c3c2N)c1 | x | u | u | 9.5µM* | 3.2µM* | 1.8µM*
COc1cccc(CNC(=O)CCc2nnc3n(C)c(=O)c4sccc4n23)c1 | -11% | x | x | 3% | x | x
CCOC(=O)c1c(NC(C)=O)c2c3c(sc2n1Cc1cc(C)ccc1C)CCCC3 | -4% | x | x | 2% | x | x
CCc1ccccc1NC(=O)c1nc2nc(C)cc(C(F)F)n2n1 | 0% | x | x | 3% | x | x
Fc1ccc(OCc2nc(-c3ccc(Br)o3)no2)c(F)c1 | -2% | 16% | u | 17µM* | 16% | 23%
COc1cc(C2CC(=O)c3c([nH]c(C(=O)OCCOC(C)C)c3C)C2)cc(OC)c1OC (stereo not given) | -59% | -7% | 10µM* | 6% | -19% | -12%
COc1ccccc1NC(=O)C1=C(C)Nc2nc(SCc3ccccc3)nn2C1c1cccc(O)c1 (stereo not given) | 21% | x | x | -16% | x | x
Cc1ccc(NC(=O)c2oc3ccccc3c2COC(C)C)cc1S(=O)(=O)N1CCOCC1 | x | -5% | 18µM* | x | x | x

Assay outcomes: PubChem, National Center for Advancing Translational Sciences (NCATS)
